Source: PubChem BioAssay (NCATS)
“And” between values parts separate entries of the source, which are not always exact repeats. Equal values may be shown once. Inconclusive results are not listed. Where a call stands in place of a potency, no number is given. A structure can be active in one record and inactive in another. The source made the active and inactive calls. Calls follow the shape of the dose curve; as a rule, active = well fitted inhibition curve with a large enough effect in the repeat runs; inconclusive = weak or mixed curves; inactive = no such curve, though single readings can be large or run the other way. Peptide text beside a SMILES is read from it.

What follows are molecules tested against Cytochrome P450 3A4 (Homo sapiens) (UniProt P08684) (assay: Cytochrome P450 family 3 subfamily A member 4 (CYP3A4) small molecule antagonists: luciferase qHTS assay (AID 1645841; also: nearly all actives have a fitted effect of over 45% in size)). Settings: P450-Glo CYP3A4 enzyme assay, luciferin luminescence; series mostly up to 57.4 µM.
Outline: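 P450-Glo CYP3A4 enzyme with proluciferin substrate was preincubated with DMSO-dissolved compounds for 10 min at room temperature. NADPH regeneration solution started a 1 h reaction. Detection reagent stopped it, and luminescence was read after 20 min.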

Cytochrome P450 3A4 (Homo sapiens), sequence (P08684 whole entry, looked up): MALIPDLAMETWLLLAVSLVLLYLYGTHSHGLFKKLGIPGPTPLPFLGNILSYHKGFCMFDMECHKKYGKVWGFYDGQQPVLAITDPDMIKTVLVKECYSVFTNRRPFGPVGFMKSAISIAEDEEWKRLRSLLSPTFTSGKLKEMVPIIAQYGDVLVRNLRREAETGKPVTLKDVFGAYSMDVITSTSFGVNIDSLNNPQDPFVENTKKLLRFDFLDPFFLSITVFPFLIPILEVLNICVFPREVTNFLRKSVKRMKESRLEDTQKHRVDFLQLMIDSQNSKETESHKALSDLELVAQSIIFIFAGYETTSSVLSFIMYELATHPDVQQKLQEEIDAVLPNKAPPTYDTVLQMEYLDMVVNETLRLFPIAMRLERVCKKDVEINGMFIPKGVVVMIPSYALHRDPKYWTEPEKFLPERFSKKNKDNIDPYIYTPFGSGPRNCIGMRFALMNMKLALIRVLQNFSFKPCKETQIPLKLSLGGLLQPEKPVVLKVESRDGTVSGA

Row | Structure (SMILES) | outcome
1 | O=C(OC1C[C@H]2CC[C@@H](C1)[N+]21CCCC1)C(O)(c1ccccc1)c1ccccc1 (stereo partly specified) | inactive
2 | COc1cc(Nc2c(C#N)cnc3cc(OCCCN4CCN(C)CC4)c(OC)cc23)c(Cl)cc1Cl | inactive
3 | Cc1ccc(C)c(OCCCC(C)(C)C(=O)O)c1 | inactive
4 | CCC[C@@H]1C[C@@H](C(=O)N[C@@H]([C@H]2O[C@H](SC)[C@H](O)[C@@H](O)[C@H]2O)[C@@H](C)O)N(C)C1 | inactive

The molecules below were run against Cytochrome P450 2C9 (Homo sapiens) (UniProt P11712) (assay: Cytochrome P450 family 2 subfamily C member 9 (CYP2C9) small molecule antagonists: luciferase biochemical (cell-free) qHTS assay (AID 1645842; also: nearly all actives have a fitted effect of over 55% in size; also: potency is read from the fitted curve at half-maximal effect)). Settings: P450-Glo CYP2C9 enzyme assay, luciferin luminescence; series mostly up to 57.4 µM.
Outline: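 Luminescence, after 20 min with luciferin detection reagent, reflected CYP2C9 turnover during a 1 h NADPH-driven reaction at 37C. Enzyme-substrate mix contained 0.4% bovine serum albumin and was preincubated with compound 10 min at room temperature.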

Cytochrome P450 2C9 (Homo sapiens), sequence (P11712 whole entry, looked up): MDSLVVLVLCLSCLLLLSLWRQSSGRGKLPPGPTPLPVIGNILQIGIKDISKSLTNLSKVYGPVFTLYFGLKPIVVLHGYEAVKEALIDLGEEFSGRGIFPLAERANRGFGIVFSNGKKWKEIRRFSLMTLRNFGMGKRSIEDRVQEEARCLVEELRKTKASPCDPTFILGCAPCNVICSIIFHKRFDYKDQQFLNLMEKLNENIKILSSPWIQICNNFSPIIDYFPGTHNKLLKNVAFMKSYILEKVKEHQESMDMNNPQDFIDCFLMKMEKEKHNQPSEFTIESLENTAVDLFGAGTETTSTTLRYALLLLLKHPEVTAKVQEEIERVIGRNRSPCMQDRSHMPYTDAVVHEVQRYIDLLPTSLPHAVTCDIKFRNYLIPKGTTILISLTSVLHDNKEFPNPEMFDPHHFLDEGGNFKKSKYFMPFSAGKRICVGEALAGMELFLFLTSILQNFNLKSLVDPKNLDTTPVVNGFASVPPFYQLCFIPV

Row | Structure (SMILES) | Potency
5 | CCCOc1ccc2nc(NC(=O)OC)[nH]c2c1 | inactive
6 | CC1=C(C(=O)O)N2C(=O)[C@@H](NC(=O)[C@H](N)C3=CCC=CC3)[C@H]2SC1 | inactive
7 | C=CCc1cc(OC)c(O)c(C(=O)NCCO)c1 | inactive
8 | Cc1nc2n(c(=O)c1CCN1CCC(c3noc4cc(F)ccc34)CC1)CCCC2 | inactive
9 | CC(C)Oc1ccc2c(=O)c(-c3ccccc3)coc2c1 | 13.8 µM (active) and 21.9 µM (active)
10 | O=C(OC1C[C@H]2CC[C@@H](C1)[N+]21CCCC1)C(O)(c1ccccc1)c1ccccc1 (stereo partly specified) | inactive
11 | Nc1ncn([C@H]2C[C@H](O)[C@@H](CO)O2)c(=O)n1 | inactive
12 | O=C(O)CCNC(=O)c1ccc(N=Nc2ccc(O)c(C(=O)O)c2)cc1 | inactive
13 | COCCCN1CCC(NC(=O)c2cc(Cl)c(N)c3c2OCC3)CC1 | 2.45 µM (active)
14 | CC(C)[C@H](N)C(=O)OCCOCn1cnc2c(=O)[nH]c(N)nc21 | inactive
15 | CCCCC(CC)COC(=O)C(C#N)=C(c1ccccc1)c1ccccc1 (stereo unspecified) | 1.1 µM (active) and 3.01 µM (active)
16 | S=c1nc[nH]c2nc[nH]c12 | 19.5 µM (active)
17 | COc1cc(Nc2c(C#N)cnc3cc(OCCCN4CCN(C)CC4)c(OC)cc23)c(Cl)cc1Cl | inactive
18 | COc1cc2c(N3CCN(C(=O)Nc4ccc(OC(C)C)cc4)CC3)ncnc2cc1OCCCN1CCCCC1 | inactive
19 | COc1cc(OC)c(C(=O)CCCN2CCCC2)c(OC)c1 | inactive
20 | CCc1nc(N)nc(N)c1-c1ccc(Cl)cc1 | inactive

Row | Structure (SMILES) | Potency
21 | CC(C)c1ccc2oc3nc(N)c(C(=O)O)cc3c(=O)c2c1 | 13.8 µM (active)
22 | COC(=O)[C@H](Cc1ccccc1)NC(=O)[C@@H](N)CC(=O)O (H-Asp-Phe-OMe) | inactive
23 | N=C(N)c1ccc2cc(OC(=O)c3ccc(N=C(N)N)cc3)ccc2c1 | inactive
24 | Clc1ccc(C(Cn2ccnc2)OCc2ccc(Sc3ccccc3)cc2)c(Cl)c1 (stereo unspecified) | 2.75 µM (active)
25 | Cc1cc2cc3c(C)cc(=O)oc3c(C)c2o1 | inactive
26 | CC(S)C(=O)NCC(=O)O (stereo unspecified) | inactive
27 | CN1C(C(=O)Nc2ccccn2)=C(O)c2sccc2S1(=O)=O | 12.3 µM (active)
28 | Cc1ncc([N+](=O)[O-])n1CC(C)O (stereo unspecified) | inactive
29 | Cc1nccn1CC1CCc2c(c3ccccc3n2C)C1=O (stereo unspecified) | inactive
30 | NC(=O)Cc1cccc(C(=O)c2ccccc2)c1N | inactive
31 | O=C(NC(Cc1cc(=O)[nH]c2ccccc12)C(=O)O)c1ccc(Cl)cc1 (stereo unspecified) | inactive
32 | N=C(N=C(N)N)N1CCOCC1 | inactive
33 | CN(C)C(=O)COC(=O)Cc1ccc(OC(=O)c2ccc(N=C(N)N)cc2)cc1 | inactive
34 | COCCCOc1ccnc(CS(=O)c2nc3ccccc3[nH]2)c1C (stereo unspecified) | inactive and 15.1 µM (active)
35 | Cc1cc(=O)oc2cc(O)ccc12 | inactive
36 | CCC[C@@H]1C[C@@H](C(=O)N[C@@H]([C@H]2O[C@H](SC)[C@H](O)[C@@H](O)[C@H]2O)[C@@H](C)O)N(C)C1 | inactive
